According to PubChem BioAssay (Tox21):
Unmarked numbers belong to inactive results. Active and inactive are the calls of the source. Calls come from the whole dose curve.

target: Thyrotropin-releasing hormone receptor (Homo sapiens) (UniProt P34981); assay: qHTS assay to identify small molecule agonists of the thyrotropin-releasing hormone receptor (TRHR) signaling pathway (AID 1346891); conditions: TRHR-HEK293 calcium fluorescence, agonist mode; series mostly up to 57.6 µM; activation: at the top concentration;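 note: HEK293 cells expressing TRHR with calcium dye readout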
Sequence (P34981 whole entry, looked up): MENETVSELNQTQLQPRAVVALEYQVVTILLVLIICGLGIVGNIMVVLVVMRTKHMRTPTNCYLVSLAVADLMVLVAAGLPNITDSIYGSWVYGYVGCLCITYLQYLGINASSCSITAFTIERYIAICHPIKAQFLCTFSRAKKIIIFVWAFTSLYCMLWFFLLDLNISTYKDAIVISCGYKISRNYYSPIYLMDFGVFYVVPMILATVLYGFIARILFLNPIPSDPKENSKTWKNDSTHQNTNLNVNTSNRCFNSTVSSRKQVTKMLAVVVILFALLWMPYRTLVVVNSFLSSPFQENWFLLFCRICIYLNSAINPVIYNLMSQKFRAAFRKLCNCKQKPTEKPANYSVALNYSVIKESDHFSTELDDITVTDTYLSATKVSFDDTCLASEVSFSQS
Description: National Center for Advancing Translational Sciences [NCATS] NIH Chemical Genomics Center [NCGC] U.S. Environmental Protection Agency [EPA] National Institutes of Environmental Health Sciences [NIEHS] National Toxicology Program [NTP] Assay overview: Thyrotropin-releasing hormone (TRH) receptor (TRHR) is a G-protein-coupled receptor which binds the tripeptide thyrotropin releasing hormone. TRHR is found in the brain and, when bound by TRH, acts (through phospholipase C) to increase intracellular inositol trisphosphate. It plays a crucial role in the anterior pituitary where it controls the synthesis and secretion of thyroid stimulating hormone and prolactin. The TRHR-Hek293 assay is a cell-based assay, and it has the potential to screen G protein-coupled receptors. A compound/drug can either activate (agonist) or suppress (antagonist) GPCRs that can be monitored by levels of intracellular calcium. Using this assay, the Tox21 10K compound library was screened to identify potential TRHR agonists.
Assay Protocol Summary: The TRHR-Hek293 cells were dispensed at 1500cells/4uL/well in 1536-well black-clear bottom plates using a Multidrop dispenser. After the assay plates were incubated at a 37 C/5% CO2 incubator for 18 hours, 4 uL of Dye-Loading Solution was added to each well. The plates were incubated at 37 C for 2 hours. For agonist mode, 23 nL of compounds dissolved in DMSO, positive controls or DMSO only was transferred to the assay plate by a pin tool. The fluorescence intensity in the plates was measured using FDSS 7000EX kinetic plate reader for 3 min at 1 sec intervals. Each test compound was measured at 15 concentrations and in triplicates.
% is set by controls: 0 for no effect and ±100 for the full control effect.

Structure (SMILES) | activation | outcome
O=C(O)CCN(C1(C(=O)NO)CCCC1)S(=O)(=O)c1ccc(Oc2ccc(F)cc2)cc1 | 0.0808% | 
O=C(O)c1cc(O)c2ccccc2c1O | 0.615% | 
O=C(O)Cc1ccccc1Nc1c(Cl)cccc1Cl |  | inactive
Cc1cc(C(C#N)c2ccc(Cl)cc2)c(Cl)cc1NC(=O)c1cc(I)cc(I)c1O (stereo not given) | 3.94% [at 26.5 µM] | 
Oc1ccccc1O |  | inactive
COC(=O)c1ccccc1OC | -0.232% | 
C=CC(=O)Nc1cc2c(Nc3ccc(F)c(Cl)c3)ncnc2cc1OCCCN1CCOCC1 | 0.003% [at 26.5 µM] | 
C[C@@H](O)[C@H](N)C(=O)O | 0.352% [at 11.8 µM] | 
O=C1C(c2[nH]c3ccc(S(=O)(=O)O)cc3c2O)=Nc2ccc(S(=O)(=O)O)cc21 | 0.0078% | 
CC(N=C(NC#N)Nc1ccncc1)C(C)(C)C (stereo not given) | 0.0119% [at 26.5 µM] | 
Clc1ccnc(Cl)n1 | -0.0634% | 
CCN(CCN)c1cccc(C)c1 |  | inactive
COC(=O)Nc1nc2ccc(C(=O)c3ccccc3)cc2[nH]1 | -0.225% [at 26.5 µM] | 
OC1CCC(C2CCCCC2)CC1 (stereo not given) | 0.63% | 
CCCCCCCCCCC[C@@H](C[C@@H]1OC(=O)[C@H]1CCCCCC)OC(=O)[C@H](CC(C)C)NC=O | 0.0205% [at 26.5 µM] | 
CN1CCC[C@@H]1CCO[C@](C)(c1ccccc1)c1ccc(Cl)cc1 | 2.62% [at 26.5 µM] | 
Cc1c(C)c2c(c(C)c1O)CC[C@@](C)(CCC[C@H](C)CCC[C@H](C)CCCC(C)C)O2 | -0.777% | 
COCCOc1cc2cc(C(=O)NC3CCN(C(C)C)CC3)n(CC(=O)Nc3ccc(Cl)cn3)c2cn1 | 0.0936% | 
S=c1nccc[nH]1 | -0.11% | 
O=C(O)c1ccc2cc(C(=O)O)ccc2c1 | -0.411% | 

Structure (SMILES) | activation | outcome
CNC(=O)c1ccccc1Sc1ccc2c(/C=C/c3ccccn3)n[nH]c2c1 | 1.08% [at 26.5 µM] | 
NC(=O)c1cccc([N+](=O)[O-])c1 | -0.17% | 
CCCCC(CC)CN1CN(CC(CC)CCCC)CC(C)(N)C1 (stereo not given) | 0.151% [at 26.5 µM] | 
CCCCCC/C=C\CCCCCCCC(=O)O | -0.0367% | 
CCCCC/C=C\C/C=C\CCCCCCCC(=O)O |  | inactive
CCC(CC)(CC(=O)Nc1cccc(/C=C/c2nc(C3CCC3)cs2)c1)C(=O)O | -0.0167% [at 26.5 µM] | 
OC/C=C/CO | -0.0833% | 
CCCCCCCCCCCCOC(=O)c1ccc(O)cc1 | -0.132% | 
Cc1nc2n(c(=O)c1CCN1CCC(c3noc4cc(F)ccc34)CC1)CCCC2 | 0.0668% [at 26.5 µM] | 
CNc1ccc([N+](=O)[O-])cc1 | -0.0407% | 
OC1CCCc2ccccc21 (stereo not given) | -0.0566% | 
COc1cccc(OC)c1C(=O)O | 0.0548% | 
Cc1nc(-c2ccc(Cl)cc2)oc1COC(C)(C)C(=O)O | -0.294% [at 26.5 µM] | 
CCCCCCCCCCCCOCCOCCOCCOCCOCCOCCOCCOCCOCCO | 13.3% [at 26.5 µM] | 
CCC(COC(=O)CCS)(COC(=O)CCS)COC(=O)CCS | -0.212% | 
CCCCCC(C)OC(=O)COc1ccc(Cl)c2cccnc12 (stereo not given) | 6.74% | 
O=C(O)c1cc(N=Nc2ccc([N+](=O)[O-])cc2)ccc1O | 0.858% | 
COc1ccc(NC(=O)CC(C)=O)cc1 | 0.29% | 
c1ccc(C(O[C@@H]2CCCN(CCc3ccc4c(c3)OCO4)C2)c2ccccc2)cc1 | 2.45% | 
O=c1oc2cc(O)ccc2c2oc3cc(O)ccc3c12 | 0.233% | 
